# Measured values taken from the supplement of paper PMC6763611.
# System: Plasmodium falciparum NF54
# Assay: growth inhibition relative to untreated control; higher = more inhibition
# Conditions: 72 h
# In short: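 Two media were used: minimal RPMI, and minimal RPMI carrying the chorismate end-products folate, pABA, pHBA, tyrosine, phenylalanine and tryptophan at 2.2 μM, 7.3 μM, 7.3 μM, 111 μM and 90 μM for the first five. In these media, P. falciparum NF54 ring stages (1% hematocrit, 1% parasitemia, 100 μL/well) were exposed in dark 96-well half-area plates to a single 5 μM or 1 μM test-compound dose for 72 h at 37 °C. Growth inhibition was then assessed with SYBR Green against untreated wells, subtracting background from uninfected erythrocytes.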
# [1] = 1 µM, MM + chorismate end-products (CM screening medium)
# [2] = 5 µM, MM + chorismate end-products (CM screening medium)
Structure (SMILES),growth inhibition [1] [%],"growth inhibition (1 µM, minimal medium (MM)) [%]",growth inhibition [2] [%],"growth inhibition (5 µM, minimal medium (MM)) [%]"
O=C(Nc1cccc(-c2ccc(NCCCN3CCCC3)nc2)c1)c1ccccc1,96.3,> 100,63.2,81.1
COc1ccccc1OCCCCn1c(C2CC2)nc2ccccc21,37,21.3,74.9,50.7
Nc1ncc(-c2ccc(C(F)(F)F)nc2)cc1-c1ccc(C(F)(F)F)nc1,66.1,56.4,54.4,53.9
COc1ccc(Cl)cc1NC(=O)CN(C)C(=O)c1cnn(-c2ccccc2)n1,98.1,95.6,85,98.3
CCN(CC)S(=O)(=O)c1ccc(C(=O)Nc2cc(C)nn2-c2nc(C)c(C)c(=O)[nH]2)cc1,19.9,10.2,78.9,55.2
NS(=O)(=O)c1cncc(-c2ccc3nccc(-c4cn[nH]c4)c3n2)c1,83.8,> 100,92.8,94.8
COc1cccc(OC)c1C(=O)Nc1ccc(Cl)c(-c2nc3ccccc3s2)c1,20.8,< 0,22.9,29.8
CN1CCN(c2nccc3nc(-c4ccc(F)c(F)c4)[nH]c23)CC1,58.8,66.9,> 100,91.1
c1ccc(Oc2ccc(-c3cc(N4CCNCC4)[nH]n3)cc2)cc1,32.1,29.2,40.3,34.4
CCOC(=O)c1cc(-c2csc(Nc3c(C)cc(C)cc3C)n2)on1,12.2,20.5,34.3,< 0
CCN(CC)CCCN1CCN(C(=O)c2cccc(-c3noc(C(F)(F)F)n3)c2)CC1,86.3,84.9,95.3,87
Cc1nn2c(=O)c3c([nH]c2c1-c1ccc(Cl)cc1)CCCC3,< 0,22.1,7.72,16.2
Nc1ccc2ncnc(Nc3ccc(OCc4cccc(F)c4)c(Cl)c3)c2c1,61.9,24.6,99.7,95.7
N=C(N)Nc1ccc(-c2ccc(-c3ccc(N=C(N)N)c(Cl)c3)o2)cc1Cl,73.6,> 100,97.4,88.2
COc1cc(Br)cc2cc(C(=O)Nc3cccc(C(F)(F)F)c3)c(=O)oc12,11.9,6.95,21.7,< 0
CCc1ccc(C(NCc2nc(N)nc(N(C)C)n2)C(C)C)cc1 (stereo unspecified),9.14,< 0,51.5,9.29
O=C1Nc2ccc(Br)cc2C12NCCc1c2[nH]c2ccccc12 (stereo unspecified),97.4,94.7,95.9,87.5

Structure (SMILES),growth inhibition [1] [%],"growth inhibition (1 µM, minimal medium (MM)) [%]",growth inhibition [2] [%],"growth inhibition (5 µM, minimal medium (MM)) [%]"
Clc1cccc(C(c2ccc(CN3CCNCC3)cc2)n2ccnc2)c1 (stereo unspecified),93.2,> 100,93.5,91.5
c1ccc(-c2cc(N3CCCCC3)c3ccccc3n2)nc1,3.57,< 0,37.4,26.9
Brc1cncc(-c2cc(NCCCn3ccnc3)nc(-c3ccccc3)n2)c1,> 100,39.8,91.2,90.1
CNc1snc(C)c1C(=O)NCCOc1ccc(OC)cc1,42.3,< 0,42.9,34.9
COc1ccc(N(CCc2cccc(C)n2)C(C)=O)cc1,16.2,< 0,< 0,< 0
N=C(N)Nc1ccc(-c2ccc(-c3ccc(NC(=N)N)cc3Cl)o2)c(Cl)c1,96.9,95.5,95.7,95.3
CC(C)(C)OC(=O)N1CCC(Cn2nc(-c3cnc4ccccc4c3)c3c(N)ncnc32)CC1,> 100,< 0,64.1,52.3
CC(C)=CCC/C(C)=C/CNCCNC1C2CC3CC(C2)CC1C3 (stereo unspecified),88.5,92.6,> 100,91.3
CCCn1c(CNc2ccccc2O)nc2ccccc21,11.5,22.8,12.5,< 0
O=C(Nc1cccnc1)c1c(O)c2cccc3c2n(c1=O)CC3,6.17,21.1,4.63,< 0
CCOc1ccc(-c2nc(CNCCc3ccc(F)cc3)cs2)cc1,2.22,38.5,28.1,27.2
FC(F)(F)c1cccc(-c2nc3c(NCc4ccncc4)nccc3[nH]2)c1,99.9,> 100,95.4,96
c1ccc(Oc2ccc(-c3cc(CN4CCOCC4)[nH]n3)cc2)cc1,0.894,< 0,< 0,11.1
NCC(=O)N1CCn2c(nc(-c3ccccc3)c2Nc2ccc3c(c2)OCO3)C1,99.3,> 100,> 100,93.2
CC(C)(C)CN1C(=O)C(c2ccccc2)(c2ccccc2)N=C1N,45.9,45.7,57.1,34.9
Cc1ccc(-c2nc(CN(Cc3ccccn3)C(C)C)cs2)o1,47.7,20.3,81.7,49.2
CNc1nnc(Sc2cnn(-c3ccccc3)c(=O)c2Cl)s1,27,16.6,79.8,62.1
